VDR inh: vitamin D3 receptor (human) inhibition; P11473; VDR-SRC2-3 peptide fluorescence polarization, 2 h; Potency, µM, without a hit: max response, negative = inhibition, usual class: inhibitors; 400,000 tested, 0.93% active; AID 504847
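Measured by FP: displacement of SRC2-3 coactivator peptide from VDR by library compounds, following a two-hour ambient incubation.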
PLK1 PBD inh: PLK1 (human) polo-box domain binding inhibition | Plk1 PBD binding of FITC phosphopeptide, fluorescence polarization | 360,000 tested, 2.8% active | AID 720504 | Potency, µM, without a hit: max response, negative = inhibition, most hits filed as inhibitors; also: series mostly up to about 57 µM; nearly all actives have a fitted effect of over 65% in size
Target sequence (P53350 whole entry, looked up, the tested form may be a part): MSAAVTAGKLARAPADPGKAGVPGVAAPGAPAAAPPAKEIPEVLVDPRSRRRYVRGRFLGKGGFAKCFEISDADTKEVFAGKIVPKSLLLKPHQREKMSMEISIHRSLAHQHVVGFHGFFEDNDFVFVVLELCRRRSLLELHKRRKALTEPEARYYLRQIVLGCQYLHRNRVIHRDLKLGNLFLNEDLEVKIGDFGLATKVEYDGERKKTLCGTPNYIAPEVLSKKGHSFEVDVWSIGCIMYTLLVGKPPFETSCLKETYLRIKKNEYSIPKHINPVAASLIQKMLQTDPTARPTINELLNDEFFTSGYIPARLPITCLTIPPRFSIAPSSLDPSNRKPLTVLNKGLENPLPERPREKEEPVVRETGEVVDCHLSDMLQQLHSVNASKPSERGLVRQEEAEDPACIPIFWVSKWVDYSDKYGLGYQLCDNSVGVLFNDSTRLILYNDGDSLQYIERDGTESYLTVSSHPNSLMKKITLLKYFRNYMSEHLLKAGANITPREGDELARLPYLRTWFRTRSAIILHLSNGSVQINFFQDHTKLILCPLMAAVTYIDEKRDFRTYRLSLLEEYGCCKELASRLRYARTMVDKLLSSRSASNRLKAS
TDP1 inh: inhibitors of human tyrosyl-DNA phosphodiesterase TDP1. 350,000 tested, 0.28% active. recombinant TDP1, AlphaScreen DNA substrate cleavage. Potency, µM (doses to about 130 µM), for the others: at the top dose activity change, negative = inhibition, most hits filed as inhibitors. AID 485290; also: nearly all actives have a fitted effect of over 40% in size
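AlphaScreen read-out: signal falls as enzyme removes the 3' tyrosine-FITC from a 5'-biotinylated DNA oligo (15 nM, 5 min, RT). Enzyme was E. coli-made recombinant Tdp1 at 1 nM, exposed to compound for 15 min beforehand; beads 10 ug/ml, 10 min.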
DT40 TDP1 CPT: growth inhibition of DT40 Tdp1-/-;hTDP1 cells with camptothecin (screen for TDP1 inhibitors) | chicken DT40 Tdp1-/-;hTDP1 cells + 20 nM CPT, ATP luminescence, 48 h | Potency, µM (series often up to 46.2 µM), inactives show at the top dose activity change, negative = growth inhibition, most hits filed as inhibitors | 420,000 tested, 12% active | AID 686979; also: nearly all actives have a fitted effect of over 55% in size
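Chicken DT40 Tdp1-/- cells complemented with human TDP1, 400 cells/well, exposed to compounds plus 20 nM camptothecin for at least 48 h at 37 C; viability read as ATP content by CellTiter-Glo luminescence.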
GCN5L2 inh: inhibitors of human GCN5L2 histone acetyltransferase; Q92830; GCN5L2 HAT assay, ThioGlo1 CoA-SH fluorescence; Potency, µM (series often up to 58.9 µM), inactives show at the top dose activity change, negative = inhibition, most hits filed as inhibitors; 390,000 tested, 0.21% active; AID 504327
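Preincubate 20nM GCN5L2 with compound 15 min, RT → add 50uM ThioGlo1 + 75uM H3(1-25) + 70uM acetyl-CoA → read fluorescence 0 and 20 min. Primary qHTS; fluorescent artifacts likely.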
TDP1 cell noCPT: qHTS for Inhibitors of human tyrosyl-DNA phosphodiesterase 1 (TDP1): qHTS in cells in absence of CPT. 420,000 tested, 15% active. Potency, µM (series often up to 46.2 µM), for inactives: at the highest dose activity change, negative = growth inhibition, usual class: inhibitors. AID 686978, 2013. DT40 Tdp1-/- hTDP1 cells, no CPT, ATP luminescence, 48 h; also: nearly all actives have a fitted effect of over 55% in size
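Chicken DT40 Tdp1-/- cells stably complemented with human TDP1 were seeded at 400 cells/well with DMSO in place of 20 nM camptothecin. After compound pinning, cells grew at least 48 hr at 37 °C; viability read by CellTiter-Glo luminescence.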
Active calls of the source: *; u = inconclusive; x = not tested or not shown; ! = repeats disagree; [ ] = another dose, or the depositor's remark. Compounds with a hit are over-represented: about 18% of the library has one in this group of screens. Calls follow the shape of the dose curve; as a rule, active = well fitted curve in the direction sought with a large enough effect; inconclusive = small, poorly fitted or top-dose-only effect, or another doubt; inactive = no such curve, though single readings can be large; an effect the other way counts as inactive or inconclusive. % is scaled to controls: 0 for no effect and ±100 for the full control effect; potency is read from the fitted curve at half-maximal effect.

SMILES	VDR inh	PLK1 PBD inh	TDP1 inh	DT40 TDP1 CPT	GCN5L2 inh	TDP1 cell noCPT
O=C(CCCn1c(=O)c2ccccc2n(CC(=O)Nc2cccc(Cl)c2)c1=O)NCc1ccc2c(c1)OCO2	-4.6%	x	7.3%	u	-6.4%	14.6µM*
COc1ccc(-c2nnc3ccc(SC(C(C)=O)C(C)=O)nn23)cc1OC	-2.8%	-15.1%	0.0%	18.4µM*	-7.8%	u
CCOC(=O)c1ccc(NC(=O)CSc2nccn2-c2ccc(OCC)cc2)cc1	-14.2%	x	0.0%[12.3 µM]	u	-1.9%	u
O=C(Nc1ccc(S(=O)(=O)N2CCCCC2)cc1)c1ccccc1Cl	-16.7%	29.9µM*	4.0%	u	-2.5%	25.9µM*
Nc1cc(OC(=O)c2ccc(F)cc2)nn1S(=O)(=O)c1ccccc1	-20.1%	-19.3%	-8.9%	4.2%	-2.4%	-22.0%
COc1ccc(-c2nc(C(=O)NCCCN3CCOCC3)cc3c2[nH]c2ccccc23)cc1OC	-18.4%	-19.4%	x	13µM*	-5.6%	3.66µM*
N#C/C(=N\Nc1cccc(C(F)(F)F)c1)C(=O)c1csc(-c2cccnc2)n1	-15.6%	u	x	16.4µM*	-9.1%	25.9µM*
O=C1NCCN/C1=C\C(=O)c1cccc(Br)c1	-20.6%	-8.5%	4.8%	-20.6%	-1.1%	-27.0%
CCOC(=O)C1=CN(Cc2cccc(F)c2)S(=O)(=O)N(CC)C1c1ccccc1 (stereo unspecified)	5.8%	-16.0%	-3.9%[56.1 µM]	u	-5.1%	u
CCOc1ccc(-n2c(SCC(=O)Nc3ccc(CC)cc3)nc3n[nH]c(C)c3c2=N)cc1	-9.9%	2.7%	0.0%	u	-15.5%	20.6µM*
Cn1c(=O)c2c(nc(NCCCN3CCOCC3)n2Cc2ccc(Cl)cc2)n(C)c1=O	-13.6%	-1.1%	3.2%	-1.4%	0.4%	-22.3%
CCCCN(C(=O)C1CC(=O)N(c2ccc(OC)cc2OC)C1)c1c(N)n(CC(C)C)c(=O)[nH]c1=O (stereo unspecified)	-11.9%	1.2%	-3.8%	9.5%	1.1%	5.9%
CC(NC(=O)c1cccs1)c1ccc(Br)cc1 (stereo unspecified)	4.6%	-28.0%	x	1.2%	x	-16.2%
CN(C)S(=O)(=O)Oc1ccc(C(=O)Nc2cccc(C(F)(F)F)c2)cc1	21.8%	-4.3%	6.0%	23.1µM*	-4.5%	14.6µM*
Cc1c(CN2CCC(Oc3ccc(C(=O)N4CCCCC4)cc3)CC2)cnn1C	-3.0%	-8.3%	2.5%	1.9%	-0.7%	5.3%
CCCN(CCC)CCNC(=O)c1cc2c(=O)n(C)c3ccccc3c2n1C	-27.6%	18.9µM*	4.3%	u	-5.7%	18.4µM*
O=C1N(Cc2cccc(Cl)c2)C[C@@H]2C[C@@H](c3ccco3)N3CCC[C@@]123	-15.7%	-8.4%	3.0%	20.3%	-5.1%	-10.9%
O=[N+]([O-])c1ccc(CCO)cc1	x	x	7.0%	x	x	x
O=C(CCCCCn1c(=O)c2sccc2n(CC(=O)Nc2cccc(Cl)c2)c1=O)NCc1ccc2c(c1)OCO2	26.2%	x	0.0%	u	-7.1%	14.6µM*
CC(=O)Nc1ccc(S(=O)(=O)NCCC(=O)NC(C)c2cccs2)cc1 (stereo unspecified)	17.1%	0.3%	0.5%	0.4%	-6.8%	14.4%
CCOC(=O)C1CCCN(c2cc(C)nc3cc(-c4ccc(F)cc4)nn23)C1 (stereo unspecified)	13.2%	-16.9%	3.0%	23.1µM*	4.2%	23.1µM*
O=C(NCCN1CCOCC1)c1cc(-c2ccccc2)nc2ccccc12	x	2.3%	x	-17.2%	x	u
COc1cc(NC(=O)CCN2CCN(c3ccccc3)CC2)cc(OC)c1	10.8%	x	2.2%[12.3 µM]	x	-3.4%	x
CC1CCCCN1C(=O)COc1ccccc1F (stereo unspecified)	1.6%	26.7µM*	0.0%	-29.6%	-8.9%	u
Cc1nn(C)c(C)c1S(=O)(=O)N1CCCC(C(=O)NC2CCCCCC2)C1 (stereo unspecified)	u	26.7µM*	-7.9%	18.4µM*	1.9%	u
SMILES	VDR inh	PLK1 PBD inh	TDP1 inh	DT40 TDP1 CPT	GCN5L2 inh	TDP1 cell noCPT
CSc1cccc(NC(=O)C2CCCN(S(=O)(=O)c3ccc(F)cc3)C2)c1 (stereo unspecified)	13.6%	-5.6%	5.3%	10.3µM*	-10.2%	8.2µM*
O=C(CN1C(=O)c2ccccc2S1(=O)=O)Nc1ccc(S(=O)(=O)N2CCCCC2)cc1	-16.2%	23.8µM*	3.1%	u	x	u
CCCNC(=O)c1ccccc1NC(=O)c1ccccc1N(C)S(=O)(=O)c1ccc(C)cc1	-14.6%	0.0%	-5.2%	u	-3.4%	18.4µM*
CCOc1ccccc1/C=C(\C#N)C(=O)NC1CC1	u	-1.4%	x	-19.3%	x	-17.5%
Cc1ccsc1/C=N/NC(=O)c1c[nH]c2ccccc12	-6.3%	0.1%	3.2%	u	-6.2%	u
CCN(C(=O)c1cccnc1SC)C12CC3CC(CC(C3)C1)C2	18.3%	-1.0%	5.9%	u	-3.6%	20.6µM*
COc1ccc(C2CC(=O)c3cnc(N4CCN(Cc5ccccc5)CC4)nc3C2)cc1 (stereo unspecified)	-26.7%	21.2µM*	0.0%	u	-4.7%	23.1µM*
O=C(O)C1C2C=CC(O2)C1C(=O)Nc1ccc(S(=O)(=O)Nc2ccccc2)cc1 (stereo unspecified)	-19.0%	-22.8%	-2.3%	14.6µM*	-8.7%	u
COc1ccc(C(=O)Nc2ccc3[nH]ccc3c2)cc1OC	7.7%	-3.8%	x	12.7%	x	3.0%
Nc1ccc2c(c1)C(=NO)c1cc([N+](=O)[O-])ccc1-2	-6.0%	9.7%	x	0.581µM*	x	2.06µM*
CN(O)/C=N/C(=S)Nc1ccc(Cl)cc1Cl	u	29.9µM*	2.5%	u	-3.3%	u
O=C(c1cccs1)N1CCCN(c2ncnc3scc(-c4ccccc4)c23)CC1	-15.6%	-2.9%	5.7%	u	-3.7%	u
C=CCSc1nnc(NC(=O)C2CC(=O)N(Cc3ccc(C)cc3)C2)s1 (stereo unspecified)	2.3%	1.9%	-16.5%	-16.1%	-10.5%	19.4%
ClCc1nnc(-c2ccccc2)o1	-18.5%	-4.4%	4.6%	u	2.2%	25.9µM*
CCCC(=O)N1CCCC(c2nc(-c3cccs3)no2)C1 (stereo unspecified)	-1.8%	29.9µM*	9.3%	u	-3.5%	25.9µM*

Source: PubChem (National Center for Advancing Translational Sciences (NCATS))
